# “And” between values parts separate entries of the source, which are not always exact repeats. Equal entries are not always repeated. The source made the active and inactive calls. Cut-off read from the data, not from the text of the source, unless noted: active = inhibition above about 80%; inactive = the rest.
# Columns and labels:
# [1] = growth inhibition, single agents and combos, ICB984, cell-based, cisplatin or BGB combos, synergistic combos for chromothripsis tumors (AID 1671451; call rule not given here;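 note: cells exposed for 96 hours before readout; 0% = vehicle DMSO and 100% = killing by high DMSO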); conditions: ICB984 medulloblastoma cells, drug combinations, stronger effect = higher value
# [2] = growth inhibition, single agents and combos, LFS_MB_1R, cell-based, cisplatin or BGB combos, synergistic combos for chromothripsis tumors (AID 1671452); conditions: LFS_MB_1R medulloblastoma cells, stronger effect = higher value;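 note: cells exposed for 96 hours before readout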
# [3] = growth inhibition, single agents and combos, HTB85, cell-based, BGB or cisplatin IC20 combos, synergistic combos for chromothripsis tumors (AID 1671453); conditions: HTB85 osteosarcoma cells, drug combinations, stronger effect = higher value;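 note: cells exposed for 96 hours before readout; 0% = vehicle DMSO and 100% = high DMSO killing control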
# [4] = growth inhibition, single agents and combos, CRL2098, cell-based, BGB or cisplatin IC20 combos, synergistic combos for chromothripsis tumors (AID 1671454); conditions: CRL2098 osteosarcoma cells, drug combinations, stronger effect = higher value;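 note: cells exposed for 96 h before readout; 0% = vehicle DMSO and 100% = killing by high DMSO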
# [5] = growth inhibition, single agents and combos, HD-MB03, cell-based, BGB or cisplatin IC20 combos, synergistic combos for chromothripsis tumors (AID 1671455; in the data active = inhibition above about 83%;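 note: 0% = vehicle DMSO and 100% = high DMSO as cytotoxic control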); conditions: HD-MB03 medulloblastoma cells, stronger effect = higher value
# [6] = growth inhibition, single agents and combos, UWB1.289, cell-based, BGB or cisplatin combos, synergistic combos for chromothripsis tumors (AID 1671456); conditions: UWB1.289 ovarian carcinoma cells, stronger effect = higher value;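 note: cells exposed to compound for four days; 0% = vehicle DMSO and 100% = killing by high DMSO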
# [7] = growth inhibition, single agents and combos, LFS_MB_2R, cell-based, cisplatin combos, synergistic combos for chromothripsis tumors (AID 1671457); conditions: LFS_MB_2R medulloblastoma cells, stronger effect = higher value;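 note: cells exposed to compound for four days before readout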
# [8] = growth inhibition, MDA-MB-436, cell-based, BGB or cisplatin combos, synergistic combos for chromothripsis tumors (AID 1671458; call rule not given here;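 note: cells exposed for 96 hours; 0% = vehicle DMSO and 100% = killing by high DMSO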); conditions: MDA-MB-436 breast carcinoma growth inhibition, drug combinations, stronger effect = higher value
# [9] = UWB1.289_BRCA1 ovarian cancer growth, cell-based, BGB or cisplatin combinations (AID 1671459); conditions: UWB1.289 BRCA1 ovarian carcinoma, drug combinations, stronger effect = higher value
# [10] = drug combination toxicity in non-malignant astrocytes – cell-based, BGB or cisplatin IC20 combos, cytotoxicity control for chromothriptic childhood tumor combination screen (AID 1671460); conditions: Human astrocytes, viability inhibition, drug combinations, at 0.5 µM, stronger effect = higher value;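 note: cells exposed to compounds for 96 hours before viability readout; 0% = vehicle and 100% = killing control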
# [11] = BT084 cell growth, single and combined drugs, ICGC_MB145, cisplatin and BGB IC40 combos (AID 1671461); conditions: BT084 medulloblastoma cells, drug combinations, stronger effect = higher value;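 note: cells exposed to drugs for 96 hours; 0% = vehicle DMSO and 100% = high DMSO full killing control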
# [12] = RCMB18 cell growth, single agent and combined, cisplatin and BGB IC40 combos (AID 1671462); conditions: RCMB18 medulloblastoma cells, stronger effect = higher value;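 note: cells exposed to compound for four days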
# [13] = CRL1545 cell growth, single agent and combined, cisplatin and BGB IC20 combos (AID 1671464); conditions: CRL1545 osteosarcoma cells, stronger effect = higher value;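 note: cells exposed to compound for 96 hours before readout; 0% = vehicle DMSO and 100% = high DMSO killing control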
# [14] = measured here: combination with cisplatin, at 0.5 µM
# [15] = measured here: combination with cisplatin, at 5 µM
structure (smiles),measurement,setting,value
CN(C)Cc1ccc(-c2nc3cccc4c3n2CCNC4=O)cc1,inhibition,"[1]; BGB IC20 combo, at 0.005 µM",-1.21% and 16.5%
same,inhibition,"[1]; BGB IC40 combo, at 0.005 µM",-19.6% and -25.1%
same,inhibition,"[1]; BGB IC40 combo, at 0.05 µM",-33.7% and -42.1%
same,inhibition,[1]; at 0.5 µM,-15.4% (inactive) and -23.9% (inactive)
same,inhibition,"[1]; cisplatin combo, at 0.05 µM",-40.7% and -47.2%
same,inhibition,"[1]; cisplatin combo, at 0.5 µM",-18.6%
same,inhibition,"[1]; cisplatin combo, at 5 µM",-4.49% and -37.9%
same,inhibition,"[1]; measured here: 5 uM single agent, at 5 µM",-23% and -7.92%
same,inhibition,[2]; at 0.5 µM,-21.9% (inactive) and -12.8% (inactive)
same,inhibition,"[2]; measured here: combination with BGB IC40, at 0.05 µM",-8.61% and -31.3%
same,inhibition,[2]; [14],-36.5% and -4.44%
same,inhibition,[2]; [15],-20.1% and -27.3%
same,inhibition,[3]; at 0.5 µM,17.4% (inactive) and -2.96% (inactive)
same,inhibition,"[3]; measured here: with BGB IC20, at 0.5 µM",58.8% and -16.5%
same,inhibition,"[3]; measured here: with BGB IC20, at 5 µM",10.8% and 1.62%
same,inhibition,"[3]; measured here: with cisplatin IC20, at 0.5 µM",-2.97% and 1.8%
same,inhibition,"[3]; measured here: with cisplatin IC20, at 5 µM",2.38% and -10.9%
same,inhibition,"[3]; single agent, at 5 µM",7.8% and -6.63%
same,inhibition,[4]; at 0.5 µM,-12.7% (inactive) and -34.7% (inactive)
same,inhibition,"[4]; measured here: combination with BGB at IC20, at 0.5 µM",3.27% and -18.3%
same,inhibition,"[4]; measured here: combination with cisplatin at IC20, at 0.5 µM",-10.7% and -61.5%
same,inhibition,[5]; at 0.5 µM,-4.1% (inactive) and -8.91% (inactive)
same,inhibition,"[5]; measured here: combo with BGB at IC20, at 0.5 µM",-6.79% and -18.1%
same,inhibition,"[5]; measured here: combo with cisplatin at IC20, at 0.5 µM",-1.2% and -11.2%
same,inhibition,[6]; at 0.5 µM,2.77% (inactive) and -2.19% (inactive)
same,inhibition,"[6]; measured here: inhibition with BGB combination, at 0.05 µM",-14.3% and 1.91%
same,inhibition,"[6]; measured here: inhibition with cisplatin combination, at 0.05 µM",-5.64% and -29.4%
same,inhibition,[7]; at 0.5 µM,-22.3% (inactive) and -21% (inactive)
same,inhibition,[7]; [14],-26.3% and -32%
same,inhibition,[7]; [15],-30.5% and -31.6%
same,inhibition,[8]; at 0.5 µM,-0.12% (inactive) and 3.53% (inactive)
same,inhibition,"[8]; measured here: BGB combination, at 0.5 µM",-12.4% and -11.3%
same,inhibition,"[8]; measured here: BGB combination, at 5 µM",-14% and -5.01%
same,inhibition,"[8]; measured here: cisplatin combination, at 0.5 µM",2.29% and 7.08%
same,inhibition,"[8]; measured here: cisplatin combination, at 5 µM",-4.32% and 2.44%
same,inhibition,"[9]; BGB combination, concentration series, at 5 µM",7.25% and 16.2%
same,inhibition,[9]; at 0.5 µM,0.7% (inactive) and -0.32% (inactive)
same,inhibition,"[9]; cisplatin combination, concentration series, at 5 µM",5.02% and -8.46%
same,inhibition,[10],3.46% (inactive) and 6.94% (inactive)
same,inhibition,[10]; measured here: combo with BGB IC20,2.28% and -1.45%
same,inhibition,[10]; measured here: combo with cisplatin IC20,8.6% and 1.46%
same,inhibition,[11]; at 0.5 µM,-6.05% (inactive) and -22.2% (inactive)
same,inhibition,"[11]; cisplatin combination, at 0.5 µM",-18.4% and -65.7%
same,inhibition,"[11]; cisplatin combination, at 5 µM",-58.6% and -32.7%
same,inhibition,"[11]; measured here: BGB IC40 combination 0.05 uM, at 0.05 µM",-19.6% and 43.4%
same,inhibition,"[11]; single agent, at 5 µM",-6.92% and -7.26%
same,inhibition,[12]; at 0.5 µM,-9.62% (inactive) and -41.4% (inactive)
same,inhibition,"[12]; cisplatin combo, at 5 µM",-40.6% and -33.3%
same,inhibition,"[12]; measured here: BGB IC40 combination, at 0.05 µM",-1.87% and -3.35%
same,inhibition,[12]; [14],-15.6% and -104%
same,inhibition,"[12]; single agent, at 5 µM",-19.5% and -24.5%
same,inhibition,[13]; at 0.5 µM,4.03% (inactive) and 11.8% (inactive)
same,inhibition,"[13]; measured here: with BGB IC20 combination, at 0.5 µM",-8.48% and 3.96%
same,inhibition,"[13]; measured here: with cisplatin IC20 combination, at 0.5 µM",8.84% and 14.3%
same,inhibition,"[13]; single agent, at 0.05 µM",17.2% and 13.3%
same,inhibition,"[13]; single agent, at 5 µM",-17.9% and -17.8%

# — PubChem BioAssay
